Laboratory results as given in article PMC7862700, “An all-to-all approach to the identification of sequence-specific readers for epigenetic DNA modifications on cytosine”.

Columns and labels:
Experiment in all cases: DAPPL (digital affinity profiling via proximity ligation, sequencing); 10 mM Tris-HCl pH 7.5, 50 mM NaCl, 1 mM DTT, 4% glycerol, room temperature, 30 min; GST-TFs on glutathione beads, 16-mer random dsDNA library, 0.1% formaldehyde crosslink after washing; high values mean tight binding
FLI1 = target: T1, FLI1 (Homo sapiens, UniProt Q01543 1-452); details: protein: recombinant; tags: N-terminal GST; dsDNA, one strand shown
T1 sequence: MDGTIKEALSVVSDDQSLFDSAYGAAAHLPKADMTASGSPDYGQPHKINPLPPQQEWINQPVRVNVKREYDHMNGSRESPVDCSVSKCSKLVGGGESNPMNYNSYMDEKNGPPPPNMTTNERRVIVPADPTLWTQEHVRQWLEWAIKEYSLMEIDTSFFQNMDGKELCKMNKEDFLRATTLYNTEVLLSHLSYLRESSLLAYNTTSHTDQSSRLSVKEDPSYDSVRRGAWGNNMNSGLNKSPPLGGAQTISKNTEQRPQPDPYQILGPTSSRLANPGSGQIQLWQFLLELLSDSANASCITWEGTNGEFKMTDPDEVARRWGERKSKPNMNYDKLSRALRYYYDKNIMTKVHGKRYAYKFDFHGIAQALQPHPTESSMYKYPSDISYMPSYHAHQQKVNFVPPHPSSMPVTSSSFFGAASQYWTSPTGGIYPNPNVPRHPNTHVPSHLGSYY
How it was run: (§1)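 GST fusions of human transcription factors were expressed in yeast and captured with glutathione beads. Once given DNA barcodes and pooled alongside a tag-only sample, they were incubated for 30 min at room temperature with 200 nmole of a random double-stranded 16-mer DNA library in Tris/NaCl/DTT/glycerol buffer, then washed, crosslinked (0.1% formaldehyde), proximity-ligated, PCR-amplified and sequenced on an Illumina NextSeq500. The binding signal of each hexamer is its read frequency for a factor divided by its frequency for the tag-only sample.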

ELK1 = target: T2, ELK1 (Homo sapiens, UniProt P19419 1-428); details: protein: recombinant; tags: N-terminal GST; dsDNA, one strand shown
T2 sequence: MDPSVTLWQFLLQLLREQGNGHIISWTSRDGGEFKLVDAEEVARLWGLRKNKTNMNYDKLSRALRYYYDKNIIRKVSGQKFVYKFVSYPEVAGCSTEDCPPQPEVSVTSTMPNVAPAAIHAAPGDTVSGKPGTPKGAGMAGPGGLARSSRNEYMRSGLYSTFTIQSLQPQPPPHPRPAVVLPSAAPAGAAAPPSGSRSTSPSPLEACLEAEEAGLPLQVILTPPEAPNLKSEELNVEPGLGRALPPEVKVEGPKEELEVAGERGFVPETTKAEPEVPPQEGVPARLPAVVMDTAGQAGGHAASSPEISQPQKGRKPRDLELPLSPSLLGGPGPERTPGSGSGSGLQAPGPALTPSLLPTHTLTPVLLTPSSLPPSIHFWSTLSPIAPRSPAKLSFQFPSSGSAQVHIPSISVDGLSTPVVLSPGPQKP
How it was run: as §1

GABPA = target: T3, GABPA (Homo sapiens, UniProt Q06546 1-454); details: protein: recombinant; tags: N-terminal GST; dsDNA, one strand shown
T3 sequence: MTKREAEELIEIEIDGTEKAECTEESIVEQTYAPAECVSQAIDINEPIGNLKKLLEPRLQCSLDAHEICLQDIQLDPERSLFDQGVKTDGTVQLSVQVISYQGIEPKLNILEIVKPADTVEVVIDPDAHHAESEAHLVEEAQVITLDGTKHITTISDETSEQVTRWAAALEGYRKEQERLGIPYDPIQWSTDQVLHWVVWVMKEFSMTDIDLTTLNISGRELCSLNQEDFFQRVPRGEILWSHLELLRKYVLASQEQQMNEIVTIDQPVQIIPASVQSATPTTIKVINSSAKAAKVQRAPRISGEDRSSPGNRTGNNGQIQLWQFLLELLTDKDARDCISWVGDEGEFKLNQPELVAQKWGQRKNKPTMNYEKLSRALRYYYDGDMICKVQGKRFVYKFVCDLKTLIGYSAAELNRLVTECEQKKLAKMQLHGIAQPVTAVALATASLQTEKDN
How it was run: as §1

ERG = target: T4, ERG (Homo sapiens, UniProt P11308 1-479); details: protein: recombinant; tags: N-terminal GST; dsDNA, one strand shown
T4 sequence: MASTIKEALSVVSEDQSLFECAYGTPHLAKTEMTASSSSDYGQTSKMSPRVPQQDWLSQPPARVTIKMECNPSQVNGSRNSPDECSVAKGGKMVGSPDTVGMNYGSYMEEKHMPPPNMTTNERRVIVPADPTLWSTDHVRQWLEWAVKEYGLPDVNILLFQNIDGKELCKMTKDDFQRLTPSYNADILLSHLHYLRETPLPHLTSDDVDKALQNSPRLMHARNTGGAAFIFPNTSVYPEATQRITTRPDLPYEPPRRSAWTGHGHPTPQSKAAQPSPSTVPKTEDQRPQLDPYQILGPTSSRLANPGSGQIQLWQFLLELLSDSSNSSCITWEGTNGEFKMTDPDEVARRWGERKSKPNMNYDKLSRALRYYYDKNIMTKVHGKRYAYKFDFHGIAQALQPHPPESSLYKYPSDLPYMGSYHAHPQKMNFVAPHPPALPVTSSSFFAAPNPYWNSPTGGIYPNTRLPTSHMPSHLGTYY
How it was run: as §1

ELF1 = ELF1 (Homo sapiens, UniProt P32519 1-619); details: protein: recombinant; tags: N-terminal GST; dsDNA, one strand shown
How it was run: as §1

EHF = target: T5, EHF (Homo sapiens, UniProt Q9NZC4 1-300); details: protein: recombinant; tags: N-terminal GST; dsDNA, one strand shown
T5 sequence: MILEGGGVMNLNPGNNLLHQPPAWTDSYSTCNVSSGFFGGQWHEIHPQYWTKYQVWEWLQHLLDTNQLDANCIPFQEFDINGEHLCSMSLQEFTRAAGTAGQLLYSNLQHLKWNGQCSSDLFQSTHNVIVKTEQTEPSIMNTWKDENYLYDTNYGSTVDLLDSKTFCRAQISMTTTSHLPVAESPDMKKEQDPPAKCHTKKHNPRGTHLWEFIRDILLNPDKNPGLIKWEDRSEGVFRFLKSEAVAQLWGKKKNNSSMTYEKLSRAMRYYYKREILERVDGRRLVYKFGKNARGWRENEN
How it was run: as §1

SPI1 = SPI1 (Homo sapiens, UniProt P17947 1-270); details: protein: recombinant; tags: N-terminal GST; dsDNA, one strand shown
How it was run: as §1

SPIB = SPIB (Homo sapiens, UniProt Q01892 1-262); details: protein: recombinant; tags: N-terminal GST; dsDNA, one strand shown
How it was run: as §1

ELK3 = target: T6, ELK3 (Homo sapiens, UniProt P41970 1-407); details: protein: recombinant; tags: N-terminal GST; dsDNA, one strand shown
T6 sequence: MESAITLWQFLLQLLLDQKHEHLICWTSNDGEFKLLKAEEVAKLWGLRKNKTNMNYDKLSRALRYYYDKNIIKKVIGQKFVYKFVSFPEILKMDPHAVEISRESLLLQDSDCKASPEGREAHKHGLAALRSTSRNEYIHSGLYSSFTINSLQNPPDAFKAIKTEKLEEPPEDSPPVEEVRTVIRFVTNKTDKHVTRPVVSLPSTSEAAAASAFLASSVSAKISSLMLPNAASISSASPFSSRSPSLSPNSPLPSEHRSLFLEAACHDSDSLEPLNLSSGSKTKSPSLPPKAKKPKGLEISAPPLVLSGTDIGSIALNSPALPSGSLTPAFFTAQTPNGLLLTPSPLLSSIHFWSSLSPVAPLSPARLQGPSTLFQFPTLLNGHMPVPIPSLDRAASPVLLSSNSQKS
How it was run: as §1

FEV = target: T7, FEV (Homo sapiens, UniProt Q99581 1-238); details: protein: recombinant; tags: N-terminal GST; dsDNA, one strand shown
T7 sequence: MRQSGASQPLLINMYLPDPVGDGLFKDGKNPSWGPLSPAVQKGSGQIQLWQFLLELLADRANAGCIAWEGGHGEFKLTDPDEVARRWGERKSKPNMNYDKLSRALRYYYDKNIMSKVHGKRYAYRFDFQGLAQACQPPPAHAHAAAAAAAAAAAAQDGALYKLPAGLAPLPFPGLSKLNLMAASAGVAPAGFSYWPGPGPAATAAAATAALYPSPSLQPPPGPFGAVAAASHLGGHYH
How it was run: as §1

ETV5 = ETV5 (Homo sapiens, UniProt P41161 1-510); details: protein: recombinant; tags: N-terminal GST; dsDNA, one strand shown
How it was run: as §1

HSF1 = HSF1 (Homo sapiens, UniProt Q00613 1-529); details: protein: recombinant; tags: N-terminal GST; chain copies: 3; dsDNA, one strand shown
How it was run: as §1

SPIC = target: T8, SPIC (Homo sapiens, UniProt Q8N5J4 1-248); details: protein: recombinant; tags: N-terminal GST; dsDNA, one strand shown
T8 sequence: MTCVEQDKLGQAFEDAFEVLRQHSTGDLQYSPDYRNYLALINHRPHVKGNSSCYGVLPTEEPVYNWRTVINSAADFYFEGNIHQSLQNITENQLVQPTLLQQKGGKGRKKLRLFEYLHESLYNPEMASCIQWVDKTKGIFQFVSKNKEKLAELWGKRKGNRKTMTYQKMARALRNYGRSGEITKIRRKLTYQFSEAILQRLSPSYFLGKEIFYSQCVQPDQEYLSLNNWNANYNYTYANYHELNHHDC
How it was run: as §1

ELF4 = ELF4 (Homo sapiens, UniProt Q99607 1-663); details: protein: recombinant; tags: N-terminal GST; dsDNA, one strand shown
How it was run: as §1

ELK4 = target: T9, ELK4 (Homo sapiens, UniProt P28324-2 1-405); details: protein: recombinant; tags: N-terminal GST; dsDNA, one strand shown
T9 sequence: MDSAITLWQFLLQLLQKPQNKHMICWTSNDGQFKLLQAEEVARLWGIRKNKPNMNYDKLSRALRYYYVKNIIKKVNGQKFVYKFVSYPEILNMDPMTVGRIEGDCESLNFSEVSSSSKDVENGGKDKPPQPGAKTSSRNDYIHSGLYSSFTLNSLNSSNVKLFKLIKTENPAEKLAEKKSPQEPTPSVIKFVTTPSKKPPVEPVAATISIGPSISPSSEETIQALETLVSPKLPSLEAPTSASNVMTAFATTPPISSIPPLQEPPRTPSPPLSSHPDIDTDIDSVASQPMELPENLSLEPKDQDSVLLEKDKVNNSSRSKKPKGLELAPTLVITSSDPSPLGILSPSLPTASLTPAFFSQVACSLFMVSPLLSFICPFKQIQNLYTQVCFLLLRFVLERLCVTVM
How it was run: as §1

ETV2 = target: T10, ETV2 (Homo sapiens, UniProt O00321 1-342); details: protein: recombinant; tags: N-terminal GST; dsDNA, one strand shown
T10 sequence: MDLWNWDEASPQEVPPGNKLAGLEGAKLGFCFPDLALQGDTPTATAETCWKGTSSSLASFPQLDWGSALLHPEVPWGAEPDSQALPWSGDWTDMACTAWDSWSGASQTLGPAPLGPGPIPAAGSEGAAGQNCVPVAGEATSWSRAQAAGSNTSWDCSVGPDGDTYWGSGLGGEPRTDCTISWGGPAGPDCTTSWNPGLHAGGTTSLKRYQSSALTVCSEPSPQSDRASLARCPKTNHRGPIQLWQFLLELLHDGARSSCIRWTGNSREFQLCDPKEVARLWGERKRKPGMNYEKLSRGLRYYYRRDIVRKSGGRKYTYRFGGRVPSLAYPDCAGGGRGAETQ
How it was run: as §1

ELF3 = target: T11, ELF3 (Homo sapiens, UniProt P78545 1-371); details: protein: recombinant; tags: N-terminal GST; dsDNA, one strand shown
T11 sequence: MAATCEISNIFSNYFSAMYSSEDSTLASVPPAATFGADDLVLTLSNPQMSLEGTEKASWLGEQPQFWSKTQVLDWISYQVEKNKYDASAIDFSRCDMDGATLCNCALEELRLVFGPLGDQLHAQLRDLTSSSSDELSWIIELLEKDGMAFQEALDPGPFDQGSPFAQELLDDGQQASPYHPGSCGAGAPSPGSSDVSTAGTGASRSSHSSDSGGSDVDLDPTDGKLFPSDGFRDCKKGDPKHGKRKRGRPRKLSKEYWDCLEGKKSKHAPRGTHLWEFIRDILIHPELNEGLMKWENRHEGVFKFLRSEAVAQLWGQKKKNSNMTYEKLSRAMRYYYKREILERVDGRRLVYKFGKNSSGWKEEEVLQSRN
How it was run: as §1

CRX = CRX (Homo sapiens, UniProt O43186 1-299); details: protein: recombinant; tags: N-terminal GST; dsDNA, one strand shown
How it was run: as §1

ETV1 = ETV1 (Homo sapiens, UniProt P50549 1-477); details: protein: recombinant; tags: N-terminal GST; dsDNA, one strand shown
How it was run: as §1

CRX, sequence (O43186 whole entry): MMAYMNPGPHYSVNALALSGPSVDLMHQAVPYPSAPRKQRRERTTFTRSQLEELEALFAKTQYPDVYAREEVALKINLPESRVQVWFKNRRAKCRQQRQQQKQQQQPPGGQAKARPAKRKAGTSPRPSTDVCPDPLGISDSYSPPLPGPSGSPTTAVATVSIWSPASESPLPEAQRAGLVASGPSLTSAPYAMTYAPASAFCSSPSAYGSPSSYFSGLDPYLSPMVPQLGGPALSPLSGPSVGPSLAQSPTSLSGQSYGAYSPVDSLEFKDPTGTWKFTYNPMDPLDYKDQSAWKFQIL
ELF4, sequence (Q99607 whole entry): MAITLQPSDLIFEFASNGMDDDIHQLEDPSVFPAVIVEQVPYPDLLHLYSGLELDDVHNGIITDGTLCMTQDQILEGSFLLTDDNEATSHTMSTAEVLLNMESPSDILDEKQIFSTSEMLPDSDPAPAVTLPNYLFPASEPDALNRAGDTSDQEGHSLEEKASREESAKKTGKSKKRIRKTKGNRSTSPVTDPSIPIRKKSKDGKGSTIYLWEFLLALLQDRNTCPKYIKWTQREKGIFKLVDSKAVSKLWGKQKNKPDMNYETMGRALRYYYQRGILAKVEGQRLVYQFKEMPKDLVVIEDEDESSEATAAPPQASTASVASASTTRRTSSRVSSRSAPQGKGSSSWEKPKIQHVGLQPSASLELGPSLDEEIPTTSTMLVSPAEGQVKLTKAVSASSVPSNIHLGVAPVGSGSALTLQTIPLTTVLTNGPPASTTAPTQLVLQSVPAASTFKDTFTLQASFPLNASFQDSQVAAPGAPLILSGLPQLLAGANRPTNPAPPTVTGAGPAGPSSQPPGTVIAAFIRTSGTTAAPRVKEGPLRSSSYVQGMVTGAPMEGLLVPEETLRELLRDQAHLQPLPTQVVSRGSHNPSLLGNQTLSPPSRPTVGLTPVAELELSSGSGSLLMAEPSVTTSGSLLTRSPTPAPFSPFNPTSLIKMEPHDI
HSF1, sequence (Q00613 whole entry): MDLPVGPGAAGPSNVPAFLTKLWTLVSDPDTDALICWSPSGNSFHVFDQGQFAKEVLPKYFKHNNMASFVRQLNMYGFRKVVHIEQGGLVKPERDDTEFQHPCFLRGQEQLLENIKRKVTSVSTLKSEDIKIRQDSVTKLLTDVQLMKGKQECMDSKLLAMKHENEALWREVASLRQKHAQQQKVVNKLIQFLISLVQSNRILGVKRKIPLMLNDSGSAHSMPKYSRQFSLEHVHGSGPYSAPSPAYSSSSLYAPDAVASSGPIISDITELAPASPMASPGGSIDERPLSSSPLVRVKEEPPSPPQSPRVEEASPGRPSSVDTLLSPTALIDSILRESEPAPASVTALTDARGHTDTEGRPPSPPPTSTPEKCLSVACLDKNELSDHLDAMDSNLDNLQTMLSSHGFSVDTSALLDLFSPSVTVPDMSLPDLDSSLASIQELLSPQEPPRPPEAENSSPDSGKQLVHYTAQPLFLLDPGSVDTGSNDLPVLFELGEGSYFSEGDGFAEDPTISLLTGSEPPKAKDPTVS
ELF1, sequence (P32519 whole entry): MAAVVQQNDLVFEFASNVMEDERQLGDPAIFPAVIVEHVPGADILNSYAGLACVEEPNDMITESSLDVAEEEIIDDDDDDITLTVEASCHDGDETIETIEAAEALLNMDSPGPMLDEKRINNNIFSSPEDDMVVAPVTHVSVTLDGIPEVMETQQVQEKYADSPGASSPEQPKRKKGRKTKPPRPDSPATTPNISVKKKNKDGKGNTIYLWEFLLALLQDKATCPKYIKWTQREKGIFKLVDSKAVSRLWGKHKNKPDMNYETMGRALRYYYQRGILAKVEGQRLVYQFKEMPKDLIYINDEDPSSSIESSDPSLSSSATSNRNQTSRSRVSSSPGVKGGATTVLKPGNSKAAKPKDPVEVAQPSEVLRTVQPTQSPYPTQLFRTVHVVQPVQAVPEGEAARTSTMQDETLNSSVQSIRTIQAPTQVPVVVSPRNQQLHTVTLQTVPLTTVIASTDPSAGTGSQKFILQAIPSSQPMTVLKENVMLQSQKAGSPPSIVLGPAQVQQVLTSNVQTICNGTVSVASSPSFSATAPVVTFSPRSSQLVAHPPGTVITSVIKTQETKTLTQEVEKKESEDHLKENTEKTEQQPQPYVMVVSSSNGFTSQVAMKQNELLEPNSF
SPIB, sequence (Q01892 whole entry): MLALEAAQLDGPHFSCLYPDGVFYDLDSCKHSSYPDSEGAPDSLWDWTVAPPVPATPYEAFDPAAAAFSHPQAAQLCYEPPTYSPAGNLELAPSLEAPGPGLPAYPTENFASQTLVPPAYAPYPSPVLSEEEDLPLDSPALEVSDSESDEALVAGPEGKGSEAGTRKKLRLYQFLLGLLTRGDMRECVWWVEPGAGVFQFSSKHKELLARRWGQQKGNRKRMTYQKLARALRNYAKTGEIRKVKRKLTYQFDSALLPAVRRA
ETV1, sequence (P50549 whole entry): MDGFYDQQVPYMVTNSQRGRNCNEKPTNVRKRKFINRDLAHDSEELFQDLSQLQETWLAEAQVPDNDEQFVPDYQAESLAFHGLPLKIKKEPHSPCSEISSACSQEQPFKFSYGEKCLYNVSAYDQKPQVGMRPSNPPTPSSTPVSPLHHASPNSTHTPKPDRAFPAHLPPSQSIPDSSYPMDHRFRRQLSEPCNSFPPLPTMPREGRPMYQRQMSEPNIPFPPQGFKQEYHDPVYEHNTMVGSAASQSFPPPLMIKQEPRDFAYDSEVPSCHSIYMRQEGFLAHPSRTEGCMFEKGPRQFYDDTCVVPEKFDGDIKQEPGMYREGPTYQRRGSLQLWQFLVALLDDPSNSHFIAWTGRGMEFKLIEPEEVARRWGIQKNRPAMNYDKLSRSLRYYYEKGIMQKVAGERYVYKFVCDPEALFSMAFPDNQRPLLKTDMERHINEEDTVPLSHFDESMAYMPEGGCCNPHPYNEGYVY
ETV5, sequence (P41161 whole entry): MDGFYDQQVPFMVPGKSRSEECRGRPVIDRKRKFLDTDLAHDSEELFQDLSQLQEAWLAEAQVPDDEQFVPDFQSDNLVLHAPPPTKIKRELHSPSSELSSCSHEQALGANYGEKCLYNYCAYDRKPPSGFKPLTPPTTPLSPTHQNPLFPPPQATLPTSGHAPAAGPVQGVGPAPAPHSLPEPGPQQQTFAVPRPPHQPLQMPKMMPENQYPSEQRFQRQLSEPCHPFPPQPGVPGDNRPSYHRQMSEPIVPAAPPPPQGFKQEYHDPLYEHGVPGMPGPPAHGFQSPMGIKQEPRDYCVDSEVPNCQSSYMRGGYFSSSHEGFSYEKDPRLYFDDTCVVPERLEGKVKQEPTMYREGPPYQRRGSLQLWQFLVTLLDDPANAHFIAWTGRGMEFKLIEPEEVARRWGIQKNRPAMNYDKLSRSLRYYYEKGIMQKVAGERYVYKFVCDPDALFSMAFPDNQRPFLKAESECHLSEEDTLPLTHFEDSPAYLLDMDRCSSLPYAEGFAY

In the case of TATAAG, the binding signal (FLI1) is reported as 1.15 fold enrichment (6-mer frequency, TF over GST control), the binding signal (ELK1) is reported as 1.23 fold enrichment (6-mer frequency, TF over GST control) and the binding signal (GABPA) is reported as 1.16 fold enrichment (6-mer frequency, TF over GST control). The binding signal (ERG) was 1.12 fold enrichment (6-mer frequency, TF over GST control), the binding signal (ELF1) was 1.17 fold enrichment (6-mer frequency, TF over GST control) and the binding signal (EHF) was 1.1 fold enrichment (6-mer frequency, TF over GST control). The binding signal (SPI1) was 1.13 fold enrichment (6-mer frequency, TF over GST control), the binding signal (SPIB) was 1.12 fold enrichment (6-mer frequency, TF over GST control) and the binding signal (ELK3) was 1.24 fold enrichment (6-mer frequency, TF over GST control). The binding signal (FEV) was 1.05 fold enrichment (6-mer frequency, TF over GST control), the binding signal (ETV5) was 1.12 fold enrichment (6-mer frequency, TF over GST control) and the binding signal (HSF1) was 1.51 fold enrichment (6-mer frequency, TF over GST control). The binding signal (SPIC) was 1.1 fold enrichment (6-mer frequency, TF over GST control), the binding signal (ELF4) was 1.15 fold enrichment (6-mer frequency, TF over GST control) and the binding signal (ELK4) was 1.08 fold enrichment (6-mer frequency, TF over GST control). The binding signal (ETV2) was 1.22 fold enrichment (6-mer frequency, TF over GST control), the binding signal (ELF3) was 1.23 fold enrichment (6-mer frequency, TF over GST control) and the binding signal (CRX) was 2.08 fold enrichment (6-mer frequency, TF over GST control). The binding signal (ETV1) was 1.15 fold enrichment (6-mer frequency, TF over GST control).
